From PMC4336329 (PLoS ONE, 2015) come the findings set out here.

About 14,000 (4.5%) of roughly 310,000 compounds showed an effect of 50% or more. The effect is printed as a negative number. What follows is part of a selection rich in strong results, with near analogues and random picks from the rest.
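Note: peak tail current of the secondary pulse compared with the same well before compound.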

The target of the test is human ether-à-go-go-related gene (hERG) potassium channel (human, UniProt Q12809). Put plainly: primary screen, population patch clamp on CHO cells stably expressing hERG; higher = less effect of the substance.
Sequence of human ether-à-go-go-related gene (hERG) potassium channel (Q12809 whole entry, looked up): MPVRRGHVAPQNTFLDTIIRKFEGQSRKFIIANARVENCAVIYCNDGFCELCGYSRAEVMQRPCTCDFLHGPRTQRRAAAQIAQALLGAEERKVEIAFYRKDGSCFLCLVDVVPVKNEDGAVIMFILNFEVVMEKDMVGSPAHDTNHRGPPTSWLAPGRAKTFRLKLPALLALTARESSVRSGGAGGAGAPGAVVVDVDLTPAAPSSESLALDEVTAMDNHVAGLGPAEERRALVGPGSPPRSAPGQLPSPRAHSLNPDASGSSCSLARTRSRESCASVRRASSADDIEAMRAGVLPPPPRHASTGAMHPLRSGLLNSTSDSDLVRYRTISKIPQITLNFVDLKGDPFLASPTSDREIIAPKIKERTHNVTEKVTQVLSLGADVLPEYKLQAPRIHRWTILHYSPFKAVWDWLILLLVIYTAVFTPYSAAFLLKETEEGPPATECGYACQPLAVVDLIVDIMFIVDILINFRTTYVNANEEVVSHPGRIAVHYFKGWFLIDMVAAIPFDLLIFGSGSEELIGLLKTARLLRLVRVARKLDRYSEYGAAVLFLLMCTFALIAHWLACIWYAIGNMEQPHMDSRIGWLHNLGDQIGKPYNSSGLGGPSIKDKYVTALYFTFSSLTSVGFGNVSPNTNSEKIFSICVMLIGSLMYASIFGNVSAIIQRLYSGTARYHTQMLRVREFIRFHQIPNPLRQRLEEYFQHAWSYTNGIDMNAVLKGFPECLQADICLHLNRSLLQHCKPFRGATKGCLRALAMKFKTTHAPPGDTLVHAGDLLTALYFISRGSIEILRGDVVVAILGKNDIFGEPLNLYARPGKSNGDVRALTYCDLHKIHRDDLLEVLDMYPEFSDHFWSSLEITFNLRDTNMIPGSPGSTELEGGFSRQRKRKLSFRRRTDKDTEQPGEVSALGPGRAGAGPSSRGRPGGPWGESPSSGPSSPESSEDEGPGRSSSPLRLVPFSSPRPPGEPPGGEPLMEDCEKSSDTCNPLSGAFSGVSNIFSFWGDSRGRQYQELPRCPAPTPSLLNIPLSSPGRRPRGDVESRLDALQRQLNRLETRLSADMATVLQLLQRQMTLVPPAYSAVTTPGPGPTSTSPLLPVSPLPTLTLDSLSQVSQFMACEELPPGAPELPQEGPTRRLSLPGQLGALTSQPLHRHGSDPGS
Regarding `CN(CC(=O)Nc1ccc(Cl)cc1)S(=O)(=O)c1ccc2c(c1)n(C)c(=O)c(=O)n2C`, the “hERG current change (%, negative = inhibition) at 10uM” value is 16.3%.

Take `C[C@H]1CCC(=O)N([C@H](COc2ccccc2)Cc2ccccc2)CC1`: the “hERG current change (%, negative = inhibition) at 10uM” value was -42.7%.

On to `c1ccc(-c2cn(C[C@H]3CC[C@@H]([C@@H]4CC[C@H](Cn5cc(-c6ccccn6)nn5)O4)O3)nn2)nc1`, for which the “hERG current change (%, negative = inhibition) at 10uM” value was -6.73%.

Turning to `Cc1ccc(CNC(=O)CCCNS(=O)(=O)c2cccc3nonc23)cc1`, the “hERG current change (%, negative = inhibition) at 10uM” value was determined as -11.4%.

Consider `c1ccc(Cc2nc3ccccc3[nH]2)cc1`, for which the “hERG current change (%, negative = inhibition) at 10uM” value was determined as -6.39%.

For the compound `Cn1c(=O)c2c(ncn2CC(=O)N2CCN(c3cccc(Cl)c3)CC2)n(C)c1=O`, the “hERG current change (%, negative = inhibition) at 10uM” value was -64.2%.

`O=C(c1ccc(-n2ccnc2)cc1)N1CCCC(CO)(Cc2cccc(Cl)c2)C1` (stereo not shown): the “hERG current change (%, negative = inhibition) at 10uM” value is listed as -60.4%.

`CCOC(=O)c1c(NC(=O)Cc2ccccc2)sc2c1CCN(C)C2.Cl`: the “hERG current change (%, negative = inhibition) at 10uM” value is -53%.

On to `COc1ccccc1-n1cnnc1SCC(=O)c1ccc[nH]1`, for which the “hERG current change (%, negative = inhibition) at 10uM” value was found to be -0.89%.

As for `CC1(c2nnc(Cc3ccccc3)o2)CC(c2cccc([N+](=O)[O-])c2)=NO1` (stereo not shown), the “hERG current change (%, negative = inhibition) at 10uM” value is listed as -7.45%.

As for `COc1ccc(-c2csc3ncn(Cc4ccccc4)c(=O)c23)cc1`, the “hERG current change (%, negative = inhibition) at 10uM” value amounted to -0.922%.

Turning to `COc1ccc(NC(=O)C2(c3ccc(NC(=O)c4ccc(OC)cc4)cc3)CCCC2)cc1`, the “hERG current change (%, negative = inhibition) at 10uM” value was -9.88%.

As for `COc1ccc(CNC(=O)CN(Cc2ccco2)C(=O)CNS(=O)(=O)c2ccc(C)cc2)cc1`, the “hERG current change (%, negative = inhibition) at 10uM” value was -73%.

Turning to `Cc1ccc2c(c1)C1CN(C)CCC1N2C(=O)c1cn(-c2ccccc2)nc1-c1ccccc1` (stereo not shown), the “hERG current change (%, negative = inhibition) at 10uM” value was -65.6%.

For the compound `CCCC(=O)Nc1ccc(C(=O)O)cc1NC(=O)CCC`, the “hERG current change (%, negative = inhibition) at 10uM” value is given as 8.09%.

As to `CN1[C@@H]2CC[C@H]1CC(OC1c3ccccc3CCc3ccccc31)C2.O=C(O)CC(O)(CC(=O)O)C(=O)O` (stereo partly shown), the “hERG current change (%, negative = inhibition) at 10uM” value is -42.6%.

As to `COc1cccc(C(=O)Nc2ccccc2C(=O)NC2CC2)c1`, the “hERG current change (%, negative = inhibition) at 10uM” value was found to be 0.677%.

As to `CN(C)c1ccc(-c2cccc(C3CC=CC4C3C(=O)N(Cc3ccccc3)C4c3ccc4ccccc4c3)c2)cc1` (stereo not shown), the “hERG current change (%, negative = inhibition) at 10uM” value is reported as 17.5%.

Regarding `CCOC(=O)c1c(NC(=O)COC(=O)Cc2n[nH]c(=O)c3ccccc23)sc(C(=O)N(C)C)c1C`, the “hERG current change (%, negative = inhibition) at 10uM” value is -2.24%.

As for `Nc1ccccc1SSc1ccccc1N`, the “hERG current change (%, negative = inhibition) at 10uM” value is 27.7%.

Regarding `CN(C)C1(CNC(=O)c2cccc(S(=O)(=O)Nc3ccc(Br)cc3)c2)CCCCC1`, the “hERG current change (%, negative = inhibition) at 10uM” value is given as -66.7%.

In the case of `Cc1ccc(-c2ccc(=O)n(CC(=O)NCc3ccco3)n2)cc1`, the “hERG current change (%, negative = inhibition) at 10uM” value was -10%.

Take `CCOC(=O)c1sc(Nc2ccc(Br)cc2)nc1C`: the “hERG current change (%, negative = inhibition) at 10uM” value is 13.7%.

Take `CCCCCc1cc(=O)oc2c(C(CCN(CC)CC)c3cc(OC)c(OC)c(OC)c3)c(OC)cc(OC)c12` (stereo not shown): the “hERG current change (%, negative = inhibition) at 10uM” value turned out to be -38.2%.

Take `CCN1C(=O)[C@@H]2[C@@H](c3ccc(SC4CCCCC4)c(OC)c3)N3CCC[C@@]3(C(=O)OC)[C@@H]2C1=O.O=C(O)C(F)(F)F`: the “hERG current change (%, negative = inhibition) at 10uM” value is on record as -56%.

In the case of `CC1CCN(CCCNC(=O)CCc2nnc3n(CCc4ccccc4)c(=O)c4ccccc4n23)CC1`, the “hERG current change (%, negative = inhibition) at 10uM” value is -76.8%.

With `O=C(C1CC(=O)N(c2ccc(Cl)cc2)C1)N1CCCCCC1` (stereo not shown), the “hERG current change (%, negative = inhibition) at 10uM” value turned out to be -8.92%.

As to `CCN(CC)CCn1c(NCc2cccc(OC)c2OC)nc2ccccc21`, the “hERG current change (%, negative = inhibition) at 10uM” value was -47%.

With `O=C(NCCc1nc2ccccc2[nH]1)c1ccc(Br)o1`, the “hERG current change (%, negative = inhibition) at 10uM” value is 3.87%.

With `O=C(Nc1ccccn1)C1COc2ccccc2O1` (stereo not shown), the “hERG current change (%, negative = inhibition) at 10uM” value worked out at 16.1%.

Consider `Cc1cc(N2CCCc3ccccc32)n2ncnc2n1`, for which the “hERG current change (%, negative = inhibition) at 10uM” value is 6.99%.

Consider `Cc1[nH]n(-c2ccccc2)c(=O)c1N=Nc1cccc(C(=O)O)c1`, for which the “hERG current change (%, negative = inhibition) at 10uM” value came out at 23.1%.

As for `N#C/C(=C\c1ccc(F)cc1F)S(=O)(=O)c1ccccn1`, the “hERG current change (%, negative = inhibition) at 10uM” value is on record as 6.77%.

For `CC1(C)CC(=O)CC(C2(O)C(=O)N(Cc3ccccc3)c3ccccc32)O1` (stereo not shown), the “hERG current change (%, negative = inhibition) at 10uM” value was 7.55%.

Turning to `CC(=O)Nc1ccc(S(=O)(=O)N2CCC(C(=O)NCCc3ccc(Cl)cc3)CC2)cc1`, the “hERG current change (%, negative = inhibition) at 10uM” value is 5.7%.

With `COc1ccccc1CCNC(=O)CNC(=O)Cc1cccc2ccccc12`, the “hERG current change (%, negative = inhibition) at 10uM” value was -1.6%.

On to `CCOC(=O)c1cnc(SC)nc1Oc1cccc(NS(=O)(=O)c2ccc(C)cc2)c1`, for which the “hERG current change (%, negative = inhibition) at 10uM” value is given as -6.83%.

With `Cc1nc2ncnn2c(C)c1CCC(=O)Oc1ccccc1`, the “hERG current change (%, negative = inhibition) at 10uM” value is on record as -5.02%.

Consider `CC1CC(C)CN(C(=O)c2ccc(Br)c(S(=O)(=O)N3CCOCC3)c2)C1` (stereo not shown), for which the “hERG current change (%, negative = inhibition) at 10uM” value is -26.6%.

As to `CCCn1nc(NC(=O)CC(C)C)c2cc3ccccc3nc21`, the “hERG current change (%, negative = inhibition) at 10uM” value is on record as 12%.

For `COc1ccc(C(=O)COC(=O)c2cc(C)no2)c(OC)c1`, the “hERG current change (%, negative = inhibition) at 10uM” value was 12%.

In the case of `O=c1[nH]c(=O)n(-c2ccc(Cl)cc2)c(O)c1C=NCCN1CCCCC1`, the “hERG current change (%, negative = inhibition) at 10uM” value is 2.13%.

For the compound `O=C(c1ccccc1F)N1CCN(Cc2nc3sc4c(c3c(=O)[nH]2)CCCC4)CC1`, the “hERG current change (%, negative = inhibition) at 10uM” value was -81.6%.

With `c1cc2c(cc1-c1[nH]ncc1CN1C[C@H]3CC[C@H]1C3)OCO2`, the “hERG current change (%, negative = inhibition) at 10uM” value was -3.58%.

Take `Cc1cc(=O)n2nc(N3CCC(C(=O)NCc4ccc(Cl)cc4)CC3)sc2n1`: the “hERG current change (%, negative = inhibition) at 10uM” value is given as -70%.

For the compound `CN(CC(=O)Nc1ccc(Cl)cc1)Cc1cc(=O)n2ccsc2n1`, the “hERG current change (%, negative = inhibition) at 10uM” value is listed as -33.3%.

Regarding `CN(C)c1ccc(/C=C2\C(=N)N3N=C(CC(=O)N4CCCC4)SC3=NC2=O)cc1Br`, the “hERG current change (%, negative = inhibition) at 10uM” value stood at 4.09%.

Regarding `Cc1ccc(-c2cc(C(F)(F)F)n3nc(C(=O)NCCCn4ccnc4)cc3n2)cc1C`, the “hERG current change (%, negative = inhibition) at 10uM” value is reported as -20.6%.

In the case of `CN1CCN(c2cc(N3CCc4ccccc4C3)c(F)cc2[N+](=O)[O-])CC1`, the “hERG current change (%, negative = inhibition) at 10uM” value worked out at -44.2%.

For `CCc1cc(=O)oc2cc(C)c3c(C)coc3c12`, the “hERG current change (%, negative = inhibition) at 10uM” value was 16.3%.

`COc1ccccc1NC(=O)C1CCCN(c2cc(C)nc3ncnn23)C1` (stereo not shown): the “hERG current change (%, negative = inhibition) at 10uM” value worked out at -20.8%.

Turning to `O=C(c1cnn2ccccc12)N1CCN(C2CCCCC2)CC1`, the “hERG current change (%, negative = inhibition) at 10uM” value was -9.39%.

In the case of `CC1CCN(S(=O)(=O)c2ccc(NC(=O)C3CSC4(C)CCC(=O)N34)cc2)CC1` (stereo not shown), the “hERG current change (%, negative = inhibition) at 10uM” value is given as -6.34%.

Turning to `COC(=O)c1c(NC(=O)CSc2nccn2C)sc(C)c1C`, the “hERG current change (%, negative = inhibition) at 10uM” value was -15.8%.

With `COc1cc2[nH]c3c(=O)n(CCN4CCCCC4)cnc3c2cc1OC`, the “hERG current change (%, negative = inhibition) at 10uM” value came out at 6.02%.
